Assay outcomes as filed in PubChem.
USP30 inh – human USP30 deubiquitinase inhibition | Q70CQ3 | purified USP30, Ub-rhodamine cleavage fluorescence | inhibition, % at 25 µM | 47,000 tested, 5.3% active
Target sequence (Q70CQ3 whole entry, looked up): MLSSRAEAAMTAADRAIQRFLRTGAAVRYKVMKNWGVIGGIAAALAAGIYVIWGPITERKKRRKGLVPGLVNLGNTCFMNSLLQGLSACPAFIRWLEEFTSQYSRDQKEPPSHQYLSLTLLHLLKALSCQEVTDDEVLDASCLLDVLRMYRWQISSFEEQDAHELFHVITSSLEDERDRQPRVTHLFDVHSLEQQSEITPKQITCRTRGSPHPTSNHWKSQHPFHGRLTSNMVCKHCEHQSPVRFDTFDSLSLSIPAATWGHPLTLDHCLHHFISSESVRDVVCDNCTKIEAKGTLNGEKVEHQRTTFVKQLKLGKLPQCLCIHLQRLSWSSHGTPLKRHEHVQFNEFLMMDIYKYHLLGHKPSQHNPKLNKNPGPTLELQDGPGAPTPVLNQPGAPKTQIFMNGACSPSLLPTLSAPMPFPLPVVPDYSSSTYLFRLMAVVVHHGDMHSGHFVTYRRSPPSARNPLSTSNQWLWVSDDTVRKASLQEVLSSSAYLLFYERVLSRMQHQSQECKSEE
OTUD3 block – human OTUD3 deubiquitinase inhibition | Q5T2D3 | purified OTUD3, Ub-rhodamine fluorescence, 2 h | inhibition, % at 25 µM | 47,000 tested, 0.7% active | AID 1645858
USP28 block – inhibitors of human USP28 deubiquitinase | Q96RU2 | purified USP28, Ub-rhodamine cleavage fluorescence, 30 min | inhibition, % at 25 µM | 47,000 tested, 3% active | AID 1645857
USP17 inh – human USP17-like deubiquitinase inhibition. A8MUK1. purified USP17, Ub-rhodamine cleavage fluorescence, 3 h. inhibition, % at 50 µM. 47,000 tested, 6.5% active
The depositor's hits bear a star; i = inactive; . = not tested or not shown. Sampled rows, rich in hits. Any-hit rate of the full collection: about 12%. Rule as the data show it: active = inhibition above about 30%; inactive = the rest.

SMILES | USP30 inh | OTUD3 block | USP28 block | USP17 inh
Cc1cnc(C(=O)N2CC[C@H]3[C@H]2CCN3c2ccc(C)nn2)cn1 | -41 | -15 | -14 | -25
CN(C)CCNC(=O)c1ncn2c1C(=O)N(C1CC1)C(C)(C(=O)NC1CCCC1)C2 (centres undefined) | -7 | -10 | -15 | -4
CCOc1ccccc1C(=O)[C@@H]1[C@@H]2CCCN2[C@]2(C(=O)Nc3c2ccc(C)c3C)[C@@]12C(=O)Nc1ccccc12 | -23 | 3 | 1 | 15
Cc1cc(C)nc(Sc2cccc(C(=O)O)c2)n1 | 8 | 0 | -20 | -1
CCN1C(=O)c2cccnc2Sc2cc(NC(=O)CCc3cccc(OC)c3)ccc21 | -55 | -18 | 44* | 4
Cc1cc(Br)c(C(C)C)c(Br)c1OC(=O)c1ccco1 | -11 | 2 | 48* | 4
Cc1ccc(-n2nnc3c(=O)n(CC(=O)Nc4cc(C)on4)cnc32)cc1 | -6 | -6 | -5 | 32*
O=C1NC2(CCN(S(=O)(=O)c3ccc(F)cc3F)CC2)Nc2ccccc21 | 22 | 3 | 12 | 0
O=C(Nc1ccccc1-c1nc2ccccc2[nH]1)c1ccc(Br)cc1 | -7 | -4 | -10 | -12
CN(C)c1cc(C(=O)N(Cc2ccc3c(c2)OCO3)C2CCCCC2)ccn1 | 18 | 0 | 7 | 13
COc1ccc(NC(=O)Cn2c(C)cc(=O)n3nc(-c4cccc(C)c4)nc23)cc1 | 31* | -29 | 3 | 16
COc1cccc(-c2c(NC(=O)c3ccccc3)oc3ccccc3c2=O)c1 | 27 | 0 | -1 | -1
Cc1n[nH]c(C)c1N1C(=O)c2cccc3c(N4CCOCC4)ccc(c23)C1=O | i | -163 | -235 | -129
CC(C)(C)NC(=O)CN1CCC2(CCC1=O)CNC(=O)c1ccccc1O2 (centres undefined) | 11 | 0 | 0 | 8
O=C(CCc1nnc2n(Cc3ccccc3Cl)c(=O)c3ccccc3n12)NCc1ccccn1 | 65* | 13 | 36* | 45*
Cc1cc(OCC(=O)Nc2ccccc2F)nc(N2CCCC(C)C2)n1 (centres undefined) | 47* | 7 | 7 | 18
CC(=O)Nc1cc(-c2cccc(CO)c2)cn2c(-c3ccc(S(C)(=O)=O)cc3)cnc12 | -57 | -15 | -23 | -11
Cc1ccnc(Nc2nc(C)c(C(=O)NC3CCCC3)s2)c1 | -10 | 3 | 3 | 31*
COc1ccc(Br)cc1CNC(=O)C1CCCN(c2nnc(N3CCCC3=O)s2)C1 (centres undefined) | -29 | -4 | -6 | 40*
CCN(CC)S(=O)(=O)c1ccc(/C(=C\Nc2ccc(Cl)cc2)c2ncc(C(F)(F)F)cc2Cl)s1 | -11 | 15 | 4 | 13
Cc1ccc(NS(=O)(=O)c2cc(-c3[nH]ncc3C(=O)N3CCCCC3)oc2C)cc1 | -28 | -10 | -6 | -14
NC(=O)COC(=O)c1cccnc1Nc1cccc(C(F)(F)F)c1 | -44 | -14 | 16 | -13
O=C(OCC(=O)N1CCCc2ccccc21)c1ccc(O)cc1 | 2 | 0 | 2 | -7
COc1ccc(CNS(=O)(=O)c2cc3[nH]c4c(c3cc2C)C(=O)CCC4)cc1 | -50 | -1 | 23 | -30
COC1/C=C/OC2(C)Oc3c(C)c(O)c4c(c3C2=O)C(=O)C=C(NC(=O)/C(C)=C\C=C\C(C)C(O)C(C)C(O)C(C)C(OC(C)=O)C1C)C4=O (centres undefined) | -61 | 4 | 9 | 64*
SMILES | USP30 inh | OTUD3 block | USP28 block | USP17 inh
Cc1cc(C(=O)Nc2nnc(CSc3ccccc3)o2)no1 | 7 | 1 | 0 | -4
Cc1nnc(-c2ccc3ccn(CC(=O)N4CCN(c5ccccn5)CC4)c3c2)o1 | -8 | 0 | 0 | 3
CC1CCCN(S(=O)(=O)c2ccc(-n3cnc(C(=O)N4CCCCC4)c3)nc2)C1 (centres undefined) | 13 | -3 | -4 | -5
CCc1ccc(C(=O)Nc2ccc(OC)c(OC)c2)cc1 | 1 | 1 | 20 | 12
CCN(CC)c1ncc2c(n1)CCC(C(=O)NC(C)c1ccccn1)C2 (centres undefined) | -30 | -2 | -13 | -8
C[C@@H](C(=O)NCc1ccc2c(c1)OCO2)N1C(=O)N2CCc3c([nH]c4ccccc34)[C@@]2(C)C1=O | 33* | 5 | 15 | 30
FC(F)(F)c1cccc(-c2nc(-c3ccccn3)no2)c1 | 10 | 0 | 6 | 3
Cc1cc(-c2ccc(S(=O)(=O)NCc3ccccc3C)s2)on1 | 37* | 16 | 19 | 35*
COc1ccc(CNC(=O)Cn2c(=O)cc(-c3ccccc3)c3c(C)nn(-c4ccccc4)c32)cc1 | 31* | 12 | 14 | 19
COc1cccc(NC(=O)Cn2c(=O)n(-c3ccc(F)cc3)c3ncccc32)c1 | 13 | 5 | 0 | 6
CCC1(C)Cc2c(sc3nc(SC)nc(SCC(=O)c4ccccc4)c23)CO1 (centres undefined) | -33 | -11 | -9 | -12
Cc1c2oc3c(C)ccc(C(=O)NC4C(=O)N[C@@H](C(C)C)C(=O)N5CCCC5C(=O)N(C)CC(=O)N(C)C(C(C)C)C(=O)OC4C)c3nc-2c(C(=O)NC2C(=O)N[C@H](C(C)C)C(=O)N3CCCC3C(=O)N(C)CC(=O)N(C)C(C(C)C)C(=O)OC2C)c(N)c1=O (some centres undefined) | -112 | -24 | -11 | 62*
Cc1cccc(C(=O)Nc2c(C)nn(Cc3cccc4ccccc34)c2C)c1 | 19 | 14 | 31* | 24
COC(=O)c1cn(CC(=O)N2CCCc3ccccc32)c2ccccc12 | 17 | 16 | 12 | 41*
O=C1CC(c2ccco2)Cc2[nH]c(=O)c(C(=O)Nc3ccc(Cl)cc3)cc21 (centres undefined) | -36 | 20 | 35* | 60*
Cc1cc(C)cc(-n2ccnc(SCC(=O)Nc3cccc(Cl)c3)c2=O)c1 | 54* | 11 | 20 | 34*
CC(C)OCCCn1c(=O)c2ccccc2n2c(CCC(=O)NCc3ccc4c(c3)OCO4)nnc12 | 40* | 21 | 19 | 29
COc1cc(C)ccc1-n1c(-c2ccc(F)cc2)cn2c3c(=O)n(C)c(=O)n(C)c3nc12 | 39* | 13 | 2 | 43*
COc1cccc(Cn2nc3n(C(C)C)c(=O)c4ccc(C(=O)NC(C)C)cc4n3c2=O)c1 | 15 | 12 | 10 | 14
Cc1cc(F)ccc1NS(=O)(=O)c1c[nH]c2ccc([N+](=O)[O-])cc12 | 42* | -3 | 8 | 46*
CCC(C)NC(=O)c1cnn(-c2ccc(-c3nc(C)no3)cn2)c1C (centres undefined) | 13 | 10 | 0 | 8
CC1(C)CC[C@]2(C(=O)O)CC[C@]3(C)C(=CCC4[C@@]5(C)CC[C@H](O)[C@@](C)(CO)C5CC[C@]43C)[C@@H]2C1 (some centres undefined) | 84* | 81* | 82* | 95*
COc1ccc(Cl)cc1C(=O)Nc1cnc(N2CCOCC2)nc1 | -15 | -8 | -16 | .
CCn1c(=O)c(N2CCCC(C(=O)O)C2)nc2cccnc21 (centres undefined) | -2 | -8 | -7 | 0
O=C(CNC(=O)c1cc2ccccc2o1)Nc1ccc2c(c1)OCCO2 | 25 | 14 | 56* | 63*
O=C(CN1CCCc2ccccc21)Nc1ccc2c(c1)OCCO2 | -107 | -25 | -23 | -33
CC(C)c1ccc(-n2c(=O)c3ccccc3c3ccccc3c2=O)cc1 | 35* | 14 | 12 | 3
O=C(Nc1cnc(-c2cccc(Cl)c2)nc1)C1CCC1 | 22 | 12 | 14 | 10
Cc1cccc(NC(=O)c2nc(N3CCSCC3)c3cnn(C)c3n2)c1 | 19 | 5 | 11 | 64*
O=C(NCc1cccnc1)c1cccc(-c2ccc(N3CCCC3)nc2)c1 | . | -3 | . | -1
